Shown are actives, neighbours in structure and some others; about 2.3% of the full set was active somewhere.
PME-1 Maybridge = PME-1 (human) inhibition, Maybridge primary screen; AID 2291; hit rate 0.5% among 16,000; recombinant PME-1, FP-Rh probe fluorescence polarization; inhibition, % at 9 µM; Q9Y570; in the data active = inhibition above about 30%
Nox1 inh = inhibitors of human NADPH oxidase 1 (Nox1). Q9Y5S8. AID 1792. HT29 cells, luminol chemiluminescence ROS. inhibition, % at 6.7 µM. hit rate 0.81% among 16,000
Luminol counter = luminol signal inhibition, Nox1 inhibitor counter-screen. inhibition, % at 6.7 µM. HRP/luminol/H2O2 chemiluminescence counterscreen. hit rate 0.4% among 16,000. AID 1823; note: reference of the scale not given here
NOTCH agonist = agonists of NOTCH signaling; NOTCH signaling luciferase reporter cells, luminescence; activation, % at 2.5 µM; hit rate 0.4% among 15,000; AID 434982; in the data active = activation above about 2.2%
OPRK1 antag MB = blocks the human kappa opioid receptor, Maybridge compounds; hit rate 0.4% among 16,000; P41145; AID 652031; inhibition, % at 9 µM; OPRK1 cells, antagonist mode, fluorescence readout; in the data active = inhibition above about 50%
Target sequence (P41145 whole entry, looked up): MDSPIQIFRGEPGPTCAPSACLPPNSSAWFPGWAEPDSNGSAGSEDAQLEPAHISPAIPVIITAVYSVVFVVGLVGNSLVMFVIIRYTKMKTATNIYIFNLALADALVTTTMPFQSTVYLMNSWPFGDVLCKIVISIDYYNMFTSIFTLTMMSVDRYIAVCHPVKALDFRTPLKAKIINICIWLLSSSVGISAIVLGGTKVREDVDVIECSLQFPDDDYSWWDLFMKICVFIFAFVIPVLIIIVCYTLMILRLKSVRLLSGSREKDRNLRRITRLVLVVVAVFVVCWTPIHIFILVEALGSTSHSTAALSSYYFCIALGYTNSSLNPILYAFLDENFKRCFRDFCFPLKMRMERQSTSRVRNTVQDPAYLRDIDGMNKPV
TLR4 MyD88 blk = blocks binding of human TLR4 to MyD88. Cell-based TLR4-MyD88 binding inhibition assay. inhibition, % at 10 µM. hit rate 0.06% among 16,000; in the data active = inhibition above about 45%
An asterisk follows results filed as active. Cut-off read from the data, not from the text of the source, unless noted: active = inhibition above about 75%; inactive = the rest.

Nc1nc2[nH]c(=S)[nH]c2c(=O)[nH]1 was read as PME-1 Maybridge 3.8, Nox1 inh 92.5*, Luminol counter 9.9, NOTCH agonist -0.7, OPRK1 antag MB -7.1 and TLR4 MyD88 blk -6.2.
CC(=O)Nc1onc(C)c1-c1nc(-c2ccc(Cl)cc2Cl)cs1 was read as PME-1 Maybridge -36.7, Nox1 inh -29.2, Luminol counter 4.1, NOTCH agonist -1.2, OPRK1 antag MB 50.5* and TLR4 MyD88 blk 6.3.
`O=C(Nc1cccc2[nH]ccc12)C1CCCCC1` gave PME-1 Maybridge 4.6, Nox1 inh -13.2, Luminol counter -8.8, NOTCH agonist 2.3*, OPRK1 antag MB 11.0 and TLR4 MyD88 blk -1.7.
`O=[N+]([O-])c1ccc(N/N=C/c2ccc(-c3cccs3)s2)nc1` gave PME-1 Maybridge -124.3, Nox1 inh -14.3, Luminol counter 14.6, NOTCH agonist -0.1, OPRK1 antag MB 79.1* and TLR4 MyD88 blk 17.1.
Screening CN(C)CCCNc1sc(-c2ccccn2)c([N+](=O)[O-])c1[N+](=O)[O-] returned PME-1 Maybridge 64.8*, Nox1 inh -9.4, Luminol counter 6.6, NOTCH agonist -0.2, OPRK1 antag MB 13.2 and TLR4 MyD88 blk -21.1.
O=C(O)C(O)c1ccccc1Cl (stereo not given) was read as PME-1 Maybridge 2.6, Nox1 inh -20.6, Luminol counter -1.6, NOTCH agonist -0.5, OPRK1 antag MB -7.2 and TLR4 MyD88 blk 0.9.
Screening O=C(Cc1nn[nH]n1)Nc1ccc(F)c(Cl)c1 returned PME-1 Maybridge -0.8, Nox1 inh -26.6, Luminol counter 3.7, OPRK1 antag MB -19.2 and TLR4 MyD88 blk 2.9.
O=S(=O)(Nc1ccc(N2CCCCC2)cc1)c1cc(Cl)sc1Cl was read as PME-1 Maybridge 6.7, Nox1 inh 102.1*, Luminol counter 68.3, NOTCH agonist 0.2, OPRK1 antag MB 26.0 and TLR4 MyD88 blk 0.9.
For COc1ccc(/C=N/NC(=O)c2nccnc2N)c(OC)c1OC the results were PME-1 Maybridge -0.7, Nox1 inh -9.1, Luminol counter 0.8, NOTCH agonist 0.1, OPRK1 antag MB 5.1 and TLR4 MyD88 blk -2.5.
CSc1nnc(SC2=CC(=O)CC(c3ccccc3)C2)s1 (stereo not given) was read as PME-1 Maybridge 8.5, Nox1 inh 27.8, Luminol counter -3.5, NOTCH agonist 3.3*, OPRK1 antag MB 4.1 and TLR4 MyD88 blk -6.7.
For CN1CCN(c2ccc(NC(=O)Nc3ccc(C(F)(F)F)cc3)cc2)CC1 the results were PME-1 Maybridge 36.1*, Nox1 inh -44.1, Luminol counter -0.2, NOTCH agonist 0.5, OPRK1 antag MB 4.2 and TLR4 MyD88 blk 8.2.
`Oc1c(Cl)cc(Cl)cc1C1Nc2cc(Cl)c(C(F)(F)F)cc2N1` (stereo not given) gave PME-1 Maybridge -52.2, Nox1 inh 16.2, Luminol counter -0.6, NOTCH agonist -1.1, OPRK1 antag MB 57.4* and TLR4 MyD88 blk -10.1.
For O=C(CSc1n[nH]c(=O)n1-c1ccc2c(c1)OCCO2)c1csc2ccccc12 the results were PME-1 Maybridge 4.0, Nox1 inh -9.6, Luminol counter -5.3, NOTCH agonist -0.2, OPRK1 antag MB -5.3 and TLR4 MyD88 blk -13.2.
`O=C(Nc1ccccc1)N1CCN(c2ncccc2C(F)(F)F)CC1` gave PME-1 Maybridge 1.4, Nox1 inh -34.7, Luminol counter 3.4, NOTCH agonist -1.3, OPRK1 antag MB 14.7 and TLR4 MyD88 blk 0.8.
Screening O=C(Nc1ccc(F)c(Cl)c1)c1cc(Br)ccc1O returned PME-1 Maybridge 6.7, Nox1 inh 7.8, Luminol counter -1.4, NOTCH agonist -0.9, OPRK1 antag MB 69.6* and TLR4 MyD88 blk -15.3.
Screening O=C(NNC(=O)C(F)(F)F)c1ccc[nH]1 returned PME-1 Maybridge 0.7, Nox1 inh -39.8, Luminol counter 3.1, NOTCH agonist -0.6, OPRK1 antag MB 52.2* and TLR4 MyD88 blk -2.2.
`CN1C(=O)C(=Cc2cn(-c3ccccc3)nc2-c2cccs2)C(=O)N(C)C1=O` gave PME-1 Maybridge -0.2, Nox1 inh 7.4, Luminol counter 3.4, NOTCH agonist -0.2, OPRK1 antag MB -4.6 and TLR4 MyD88 blk -2.0.
For CSc1ccc(/C=C/c2onc(C)c2[N+](=O)[O-])s1 the results were PME-1 Maybridge 63.6*, Nox1 inh -61.7, Luminol counter 10.6, NOTCH agonist -0.8, OPRK1 antag MB 106.0* and TLR4 MyD88 blk 18.6.

From PubChem
